From ChEMBL document CHEMBL3988442, “University of Dundee, Small-Polar-MMV Screening Library” (2021) come the findings set out here.

SMILES strings stand for the structures. For some assays here: Entries with a potency or affinity are not part of this list.

Common to all, as to design: scale not given: direction of the effect not stated beside the values
Experiment [1] deals with Protein translocase subunit SecA (Escherichia coli (strain K12)) (UniProt P10408). The experiment is described as follows: Assay to Identify E. coli SecA ATPase Inhibitors. It counts as functional. As to conditions: 30 µM.
The target in experiment [2] is T1, Ubiquitin-activating enzyme e1, putative (Leishmania donovani (strain BPK282A1)) (UniProt E9BSI1).
T1 sequence (whole entry): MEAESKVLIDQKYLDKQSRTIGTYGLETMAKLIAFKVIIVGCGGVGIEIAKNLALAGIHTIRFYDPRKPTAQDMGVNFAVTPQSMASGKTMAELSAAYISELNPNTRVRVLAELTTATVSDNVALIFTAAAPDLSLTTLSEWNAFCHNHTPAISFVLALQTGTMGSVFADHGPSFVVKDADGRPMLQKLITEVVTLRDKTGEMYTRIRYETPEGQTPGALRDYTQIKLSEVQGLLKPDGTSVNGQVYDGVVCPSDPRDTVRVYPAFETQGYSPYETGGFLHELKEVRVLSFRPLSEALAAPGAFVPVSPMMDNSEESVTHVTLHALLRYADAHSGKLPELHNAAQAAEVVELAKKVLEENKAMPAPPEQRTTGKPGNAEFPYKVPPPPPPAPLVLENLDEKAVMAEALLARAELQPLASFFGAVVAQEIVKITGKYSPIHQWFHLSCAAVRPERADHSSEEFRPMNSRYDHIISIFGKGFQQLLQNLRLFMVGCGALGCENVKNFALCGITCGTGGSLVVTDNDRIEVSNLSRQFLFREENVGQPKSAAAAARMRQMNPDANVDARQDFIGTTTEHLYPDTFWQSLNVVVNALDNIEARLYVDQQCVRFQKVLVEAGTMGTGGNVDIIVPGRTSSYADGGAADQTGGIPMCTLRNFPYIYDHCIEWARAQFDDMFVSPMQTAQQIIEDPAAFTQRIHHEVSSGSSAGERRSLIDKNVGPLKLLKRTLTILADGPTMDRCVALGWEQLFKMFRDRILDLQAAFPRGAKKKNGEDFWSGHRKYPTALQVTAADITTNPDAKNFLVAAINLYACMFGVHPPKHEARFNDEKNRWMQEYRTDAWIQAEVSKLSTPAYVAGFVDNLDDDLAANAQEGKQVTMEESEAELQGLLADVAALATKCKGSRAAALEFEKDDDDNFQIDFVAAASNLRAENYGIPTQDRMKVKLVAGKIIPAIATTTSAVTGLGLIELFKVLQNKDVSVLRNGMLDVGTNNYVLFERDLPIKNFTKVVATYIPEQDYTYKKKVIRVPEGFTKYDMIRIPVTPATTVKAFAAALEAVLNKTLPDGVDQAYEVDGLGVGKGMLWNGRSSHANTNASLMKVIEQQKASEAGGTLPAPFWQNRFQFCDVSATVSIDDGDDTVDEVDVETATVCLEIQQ
As to the kind of experiment: Leishmania donovani Ubiquitin Activating Enzyme (LdE1). It counts as functional. As to conditions: 30 µM.

Experiment [3] deals with AMP-activated protein kinase, AMPK (Homo sapiens) (UniProt P54646+O43741+P54619+Q9UGJ0+Q9Y478+Q13131+Q9UGI9). As to the kind of experiment: AMP-dependent Kinase enzyme assay. An in vitro enzyme assay that detects ADP turnover that is directly proportional to AMPK activity. This uses naive AMPK that is activated during the assay with MK-8722. It counts as functional. As to conditions: 30 µM.

In experiment [4] the target is Sialic acid-binding Ig-like lectin 9 (Homo sapiens) (UniProt Q9Y336). As to the kind of experiment: Hs-Siglec9 ALPHAscreen SOP 20170721. As to conditions: 10 µM.
The subject of the next experiment is Trypanosoma cruzi. The experiment is described as follows: Trypanosoma cruzi phosphomannomutase and mannose-1-phosphate guanylyltransferase assay. It counts as functional. As to conditions: 10 µM.
In experiment [5] the target is T2, Arginase-2, mitochondrial (Homo sapiens) (UniProt P78540).
T2 sequence (whole entry): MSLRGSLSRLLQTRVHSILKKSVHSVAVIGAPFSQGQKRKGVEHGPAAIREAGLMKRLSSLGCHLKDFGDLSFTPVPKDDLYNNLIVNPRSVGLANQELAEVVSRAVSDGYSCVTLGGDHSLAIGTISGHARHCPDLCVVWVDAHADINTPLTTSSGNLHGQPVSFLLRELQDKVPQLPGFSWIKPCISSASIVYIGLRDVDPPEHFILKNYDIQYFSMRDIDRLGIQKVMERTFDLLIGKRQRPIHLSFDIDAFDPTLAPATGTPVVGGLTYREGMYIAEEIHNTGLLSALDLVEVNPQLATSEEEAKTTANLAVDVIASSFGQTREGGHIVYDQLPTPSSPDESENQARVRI
As to the kind of experiment: in vitro enzyme assay to detect the production of urea directly proportional to the activity of Arginase II. Note: in the data most compounds retested in dose-response had high values. It counts as functional. As to conditions: 33.3 µM.

Experiment [6] deals with T3, Proteasome subunit beta (Trypanosoma cruzi) (UniProt O96673).
T3 sequence (whole entry): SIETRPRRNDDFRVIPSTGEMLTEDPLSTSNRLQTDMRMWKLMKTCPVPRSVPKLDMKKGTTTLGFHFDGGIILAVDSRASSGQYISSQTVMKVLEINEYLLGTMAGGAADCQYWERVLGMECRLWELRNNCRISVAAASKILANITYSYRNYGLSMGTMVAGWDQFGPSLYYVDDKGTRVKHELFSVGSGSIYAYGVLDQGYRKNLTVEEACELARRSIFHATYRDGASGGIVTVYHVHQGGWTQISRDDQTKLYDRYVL
As to the kind of experiment: Trypanosoma cruzi proteasome chymotrypsin-like activity (TcProtChymo) assay. Note: in the data most compounds retested in dose-response had high values. It counts as functional. As to conditions: 9.37 µM.

The species named for another experiment is Homo sapiens. As to the kind of experiment: To identify inhibition of the IFN signalling (Jak-Stat) pathway via expression of an eGFP reporter gene under the control of an IFN-stimulated response element (ISRE) containing MxA promoter. It counts as functional. As to conditions: 30 µM. Background: Reporter assays use an easily measured gene product as a stand-in for the process of interest.

Experiment [7] has as its target T4, Tyrosyl-tRNA synthetase, putative (Trypanosoma cruzi (strain CL Brener)) (UniProt Q4DSP6).
T4 sequence (whole entry): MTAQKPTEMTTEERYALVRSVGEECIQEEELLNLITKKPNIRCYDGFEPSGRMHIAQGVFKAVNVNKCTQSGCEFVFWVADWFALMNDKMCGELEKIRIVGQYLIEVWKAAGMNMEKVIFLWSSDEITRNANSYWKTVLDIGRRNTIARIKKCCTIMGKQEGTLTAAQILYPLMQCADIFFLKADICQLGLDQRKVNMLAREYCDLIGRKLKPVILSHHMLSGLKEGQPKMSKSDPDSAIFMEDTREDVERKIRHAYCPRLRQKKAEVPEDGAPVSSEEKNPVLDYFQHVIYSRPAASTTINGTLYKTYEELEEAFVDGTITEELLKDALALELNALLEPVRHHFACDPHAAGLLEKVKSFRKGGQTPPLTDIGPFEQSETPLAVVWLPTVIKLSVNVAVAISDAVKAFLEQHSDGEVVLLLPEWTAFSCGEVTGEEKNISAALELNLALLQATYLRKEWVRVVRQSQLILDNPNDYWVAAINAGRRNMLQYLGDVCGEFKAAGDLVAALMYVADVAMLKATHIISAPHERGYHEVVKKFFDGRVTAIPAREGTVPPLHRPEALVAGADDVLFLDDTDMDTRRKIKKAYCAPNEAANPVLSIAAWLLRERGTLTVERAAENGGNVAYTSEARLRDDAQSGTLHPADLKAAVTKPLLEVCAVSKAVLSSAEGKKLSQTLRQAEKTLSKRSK
The experiment is described as follows: Trypanosoma cruzi tyrosyl tRNA synthetase (TcYRS) _High Tyrosine SOP. Note: in the data most compounds retested in dose-response had high values. It counts as functional. As to conditions: 30 µM.

Experiment [8] deals with T4, Tyrosyl-tRNA synthetase, putative (Trypanosoma cruzi (strain CL Brener)). As to the kind of experiment: Trypanosoma cruzi tyrosyl tRNA synthetase (TcYRS) SOP. As to conditions: 30 µM. It counts as functional.
Experiment [9] has as its target Chromo domain-containing protein 1 (Saccharomyces cerevisiae (strain ATCC 204508 / S288c) (Baker's yeast)) (UniProt P32657). As to the kind of experiment: ScCHD-1 Enzyme Inhibition Assay. Note: in the data most compounds retested in dose-response had high values. It counts as functional. As to conditions: 30 µM.

Chain of Sialic acid-binding Ig-like lectin 9 (Homo sapiens) (Q9Y336 whole entry): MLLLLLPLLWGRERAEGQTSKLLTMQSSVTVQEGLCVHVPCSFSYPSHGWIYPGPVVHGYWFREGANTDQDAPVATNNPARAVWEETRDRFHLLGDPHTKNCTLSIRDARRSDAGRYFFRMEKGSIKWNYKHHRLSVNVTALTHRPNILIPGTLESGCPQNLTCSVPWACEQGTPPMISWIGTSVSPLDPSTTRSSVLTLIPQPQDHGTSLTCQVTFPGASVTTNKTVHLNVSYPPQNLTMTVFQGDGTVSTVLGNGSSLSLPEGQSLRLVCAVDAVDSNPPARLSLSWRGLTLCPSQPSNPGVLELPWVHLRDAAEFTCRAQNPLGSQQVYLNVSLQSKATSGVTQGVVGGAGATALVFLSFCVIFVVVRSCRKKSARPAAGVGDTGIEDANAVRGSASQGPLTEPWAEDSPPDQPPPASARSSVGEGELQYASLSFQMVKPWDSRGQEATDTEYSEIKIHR
Chain of Protein translocase subunit SecA (Escherichia coli (strain K12)) (P10408 whole entry): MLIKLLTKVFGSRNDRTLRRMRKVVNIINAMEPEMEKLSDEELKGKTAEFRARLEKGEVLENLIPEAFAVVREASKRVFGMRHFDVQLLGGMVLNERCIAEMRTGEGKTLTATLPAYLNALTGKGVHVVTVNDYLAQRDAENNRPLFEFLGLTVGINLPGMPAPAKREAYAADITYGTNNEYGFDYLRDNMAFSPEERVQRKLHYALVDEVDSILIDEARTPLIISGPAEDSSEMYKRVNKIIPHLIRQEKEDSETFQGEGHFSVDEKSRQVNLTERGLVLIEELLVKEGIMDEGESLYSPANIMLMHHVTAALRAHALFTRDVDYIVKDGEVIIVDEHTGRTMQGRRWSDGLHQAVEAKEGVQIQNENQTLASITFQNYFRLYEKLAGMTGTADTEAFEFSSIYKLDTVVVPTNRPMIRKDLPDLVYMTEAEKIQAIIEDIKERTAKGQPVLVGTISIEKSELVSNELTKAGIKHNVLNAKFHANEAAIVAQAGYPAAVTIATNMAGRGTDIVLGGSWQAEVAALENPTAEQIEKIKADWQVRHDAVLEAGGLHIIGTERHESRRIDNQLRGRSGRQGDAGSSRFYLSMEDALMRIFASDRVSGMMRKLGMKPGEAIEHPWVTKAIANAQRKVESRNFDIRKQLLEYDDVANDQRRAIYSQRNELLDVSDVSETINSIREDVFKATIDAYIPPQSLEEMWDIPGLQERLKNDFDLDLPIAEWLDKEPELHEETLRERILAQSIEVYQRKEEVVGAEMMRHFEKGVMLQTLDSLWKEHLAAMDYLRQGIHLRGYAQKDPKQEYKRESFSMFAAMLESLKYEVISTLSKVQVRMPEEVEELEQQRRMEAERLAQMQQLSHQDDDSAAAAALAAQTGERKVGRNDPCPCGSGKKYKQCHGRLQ
Chain of Chromo domain-containing protein 1 (Saccharomyces cerevisiae (strain ATCC 204508 / S288c) (Baker's yeast)) (P32657 whole entry, the tested form may be a part): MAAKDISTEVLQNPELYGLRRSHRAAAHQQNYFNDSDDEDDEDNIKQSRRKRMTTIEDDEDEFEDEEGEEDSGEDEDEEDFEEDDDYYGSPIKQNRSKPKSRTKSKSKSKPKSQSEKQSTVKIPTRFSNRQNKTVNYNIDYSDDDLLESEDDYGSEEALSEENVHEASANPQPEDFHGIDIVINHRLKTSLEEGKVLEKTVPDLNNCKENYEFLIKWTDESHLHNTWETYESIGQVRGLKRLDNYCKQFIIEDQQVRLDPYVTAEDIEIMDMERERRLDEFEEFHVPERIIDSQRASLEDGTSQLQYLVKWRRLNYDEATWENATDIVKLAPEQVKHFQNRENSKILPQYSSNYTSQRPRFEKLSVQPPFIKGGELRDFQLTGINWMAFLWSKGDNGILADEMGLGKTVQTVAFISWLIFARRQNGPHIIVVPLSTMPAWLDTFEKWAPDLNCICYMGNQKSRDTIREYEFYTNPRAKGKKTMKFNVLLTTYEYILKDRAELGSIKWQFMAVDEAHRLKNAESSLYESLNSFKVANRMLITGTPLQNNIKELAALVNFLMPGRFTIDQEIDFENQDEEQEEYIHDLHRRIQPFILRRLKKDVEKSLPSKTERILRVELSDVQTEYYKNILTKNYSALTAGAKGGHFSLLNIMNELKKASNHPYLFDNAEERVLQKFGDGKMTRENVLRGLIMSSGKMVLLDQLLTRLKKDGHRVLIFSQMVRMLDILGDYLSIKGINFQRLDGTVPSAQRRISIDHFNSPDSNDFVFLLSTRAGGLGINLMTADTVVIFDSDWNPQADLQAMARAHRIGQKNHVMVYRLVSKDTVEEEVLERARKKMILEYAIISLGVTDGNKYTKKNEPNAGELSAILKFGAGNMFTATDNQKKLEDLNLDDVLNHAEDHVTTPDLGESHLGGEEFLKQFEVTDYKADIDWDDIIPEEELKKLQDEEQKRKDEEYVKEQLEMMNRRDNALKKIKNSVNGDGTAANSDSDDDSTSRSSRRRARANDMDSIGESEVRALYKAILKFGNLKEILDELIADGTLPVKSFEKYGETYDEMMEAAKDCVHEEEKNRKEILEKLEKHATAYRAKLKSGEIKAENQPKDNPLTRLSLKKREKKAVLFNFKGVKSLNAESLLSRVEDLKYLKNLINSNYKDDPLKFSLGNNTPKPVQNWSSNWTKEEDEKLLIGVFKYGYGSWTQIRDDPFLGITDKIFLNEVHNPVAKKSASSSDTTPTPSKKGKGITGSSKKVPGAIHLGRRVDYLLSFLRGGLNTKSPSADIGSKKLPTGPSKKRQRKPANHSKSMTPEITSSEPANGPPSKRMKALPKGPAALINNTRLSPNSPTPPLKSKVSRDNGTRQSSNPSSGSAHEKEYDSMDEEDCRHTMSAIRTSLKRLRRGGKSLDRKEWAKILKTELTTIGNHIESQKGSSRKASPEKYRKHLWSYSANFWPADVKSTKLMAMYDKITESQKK

Consider `CCN(Cc1ccco1)C(=O)NCc1nnc2n1CCC2`, for which the Percent Effect in experiment [1] was -1.4%; in [2], 10.8%; in experiment [3], -2.71%; in experiment [4], 1.38%; in the experiment on Trypanosoma cruzi, -1.35%; in experiment [5], 3.81%. Also, the Percent Effect is 20.5% in [6]; 0.671% in the experiment listed under Homo sapiens; 6.88% in experiment [7]; 14.6% in [8]; -1.97% in experiment [9].

As to `CC(C)(C)NC(=O)NC(=O)CNC(C)(C)c1ccc2c(c1)OCCO2`, the Percent Effect in [1] is -5.89%; in experiment [2], 13.5%; in experiment [3], -6.92%; in [4], 1.3%; in the experiment with Trypanosoma cruzi, 0.472%; in [5], -4.01%. Moreover, the Percent Effect is 6.67% in experiment [6]; 11.6% in the experiment listed under Homo sapiens; 4.43% in experiment [7]; 13.6% in [8]; -5.2% in [9].

As for `Cc1cn2c(n1)CCC(NC(=O)c1cnc(C)nc1C(C)C)C2` (stereo not given), the Percent Effect in [1] is -4.68%; in experiment [2], 10.4%; in experiment [3] it was -12.2%; in experiment [4], 12.9%; with Trypanosoma cruzi, 3.23%; in experiment [5], 1.9%. For the same compound, the Percent Effect is 3.48% in experiment [6]; 1.24% in the experiment listed under Homo sapiens; 10.5% in [7]; 18.8% in experiment [8]; -16.9% in [9].

With `CCCS(=O)(=O)N1CCC(NC(=O)c2ccc(Cl)s2)CC1`, the Percent Effect in experiment [1] was -0.0871%; in experiment [2], 2.67%; in experiment [3], -1.87%; in experiment [4] it was 5.67%; with Trypanosoma cruzi, 5.16%; in experiment [5] it was 9.9%. Further, the Percent Effect is 3.14% in [6]; -1.58% in the experiment listed under Homo sapiens; 8.2% in [7]; 16.1% in experiment [8]; -3.77% in experiment [9].

Regarding `Cc1nnc2n1CCN(CCS(=O)(=O)c1ccccc1)C2`, the Percent Effect in experiment [1] was -2.96%; in experiment [2], 15.6%; in experiment [3], 2.16%; in experiment [4], 8.34%; in the experiment on Trypanosoma cruzi it was 1.69%; in experiment [5], -3.2%. For the same compound, the Percent Effect in [6] was -2.03%; in the experiment filed under Homo sapiens, 27.6%; in experiment [7], 2.91%; in experiment [8], 14.6%; in experiment [9] it was -8%.

On to `Cc1c(C2CCCN(C(=O)C3CC3)C2)n2c(nc1=O)CCC2` (stereo not given), for which the Percent Effect in [1] is -7.83%; in experiment [2], 23%; in experiment [3], 2.41%; in [4], -4.63%; with Trypanosoma cruzi, -0.593%; in experiment [5], 0.232%. Besides, the Percent Effect in experiment [6] was 15.4%; in the experiment listed under Homo sapiens, 3.94%; in experiment [7], 4.3%; in experiment [8] it was 11.7%; in experiment [9], -11%.

On to `Cn1cc(-c2nc(CN3CCN(CCO)CC3)cs2)cn1`, for which the Percent Effect in experiment [1] is 0.128%; in [2], 15.8%; in experiment [3] it was 4.54%; in experiment [4], -2.39%; in the experiment on Trypanosoma cruzi, -0.376%; in experiment [5], -1.53%. Besides, the Percent Effect was 21.9% in experiment [6]; 17% in the experiment filed under Homo sapiens; 9.31% in [7]; 19.5% in experiment [8]; -10.9% in experiment [9].

With `Cc1nn(C)cc1CNC(=O)c1cn(CCC2CCCCN2)nn1` (stereo not given), the Percent Effect is -3.59% in experiment [1]; 2.67% in experiment [2]; -4.65% in experiment [3]; 9.99% in [4]; 9.64% in the experiment with Trypanosoma cruzi; -1.04% in experiment [5]. The Percent Effect in experiment [6] was 20.9%; in the experiment filed under Homo sapiens it was -18.7%; in experiment [7], 6.01%; in [8], 16.1%; in experiment [9] it was -3.7%.

Take `O=C(NCC(O)c1ccccc1Cl)c1cccc(-n2cnnn2)c1` (stereo not given): the Percent Effect in experiment [1] was -1.49%; in [2], 11%; in experiment [3] it was -3.34%; in [4], 14.3%; in the experiment on Trypanosoma cruzi, 1.18%; in [5] it was 1.36%. The Percent Effect in experiment [6] came to 14.2%; in the experiment listed under Homo sapiens, 24.8%; in experiment [7] it was 3.23%; in experiment [8], 7.5%; in experiment [9] it was 98.6%.

Turning to `COCC(=O)NCCn1ccc2c(OC)cccc21`, the Percent Effect in experiment [1] was -0.301%; in [2] it was 17.3%; in experiment [3], 0.941%; in [4], 6.9%; in the experiment on Trypanosoma cruzi it was 0.393%; in experiment [5], -3.7%. Also, the Percent Effect in experiment [6] is 10.5%; in the experiment listed under Homo sapiens it was 19.7%; in experiment [7], 6.35%; in experiment [8], 15.4%; in experiment [9], -8%.
